# Laboratory results: PubChem BioAssay (NCI)
# “And” between values parts separate entries of the source, which are not always exact repeats. Identical values can stand only once. This is part of a sample that, as a whole, favours compounds with a hit. Of some 79,000 tested, about 15% had one in any assay. A number with no mark means an inactive call. The source made the active and inactive calls. Rule as the data show it: active = growth inhibition above about 70%; inactive = the rest.
# Assays:
# [1] = NCI Yeast Anticancer Drug Screen. Data for the rad50 strain (AID 155);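 also: 0% = growth of vehicle-only cultures of the same strain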; conditions: S. cerevisiae rad50 strain growth inhibition, active compounds read high; at 50.0 µM unless noted
# In short: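 Readout: growth inhibition relative to vehicle-treated cultures. Compound exposure was carried out in a genetically defined yeast strain deficient in DNA damage repair.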
# [2] = NCI Yeast Anticancer Drug Screen. Data for the mec2-1 strain (AID 157); conditions: S. cerevisiae mec2-1 strain, active compounds read high; at 50.0 µM unless noted
# In short: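 Readout is yeast growth inhibition, normalised to vehicle-treated controls, in the mec2-1 strain exposed to compound.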
# [3] = NCI Yeast Anticancer Drug Screen. Data for the sgs1 mgt1 strain (AID 161);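 also: 0% = growth of cultures given vehicle only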; conditions: S. cerevisiae sgs1 mgt1 strain, active compounds read high; at 50.0 µM unless noted
# In short: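 Yeast cells carrying a defined DNA-repair defect were exposed to test compounds. Growth inhibition was measured relative to vehicle-treated controls.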
# [4] = NCI Yeast Anticancer Drug Screen. Data for the cln2 rad14 strain (AID 165);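 also: 0% = growth equal to vehicle treated cultures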; conditions: S. cerevisiae cln2 rad14 strain, active compounds read high; at 50.0 µM unless noted
# In short: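 Relative to vehicle controls, growth inhibition of compound-treated cln2 rad14 yeast was recorded.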
# [5] = NCI Yeast Anticancer Drug Screen. Data for the bub3 strain (AID 167); conditions: S. cerevisiae bub3 mutant strain, active compounds read high; at 50.0 µM unless noted
# In short: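 Readout: yeast growth inhibition, expressed relative to vehicle-only wells. The test organism is a mutant strain from a panel with lesions in DNA repair or checkpoint genes.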
# [6] = NCI Yeast Anticancer Drug Screen. Data for the mlh1 rad18 strain (AID 175); conditions: S. cerevisiae mlh1 rad18 strain growth inhibition, active compounds read high; at 50.0 µM unless noted
# In short: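 Test agents were incubated with a yeast strain of defined genotype (DNA damage repair defect). Inhibition of growth was derived by comparison with vehicle-exposed cultures.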
SMILES,growth inhibition [1],growth inhibition [2],growth inhibition [3],growth inhibition [4],growth inhibition [5],growth inhibition [6]
COc1cccc(C2C(C(=O)Nc3cc(=O)n(C)c(=O)n3C)=C(C)NC(C)=C2C(=O)Nc2cc(=O)n(C)c(=O)n2C)c1O,-15.1%,13%,13.4%,12.2%,2.55%,14.8%
CCc1ccc2c(c1)C(O)(C#Cc1ccccc1)c1cc(CC)ccc1C2(O)C#Cc1ccccc1 (centres undefined),37.5%,25.2%,45.5%,22.9%,-4.8%,32.7%
CCN(CC)c1ccc(/C=C(\C)c2nc3ccc(C)cc3[nH]2)cc1,-5.25%,-10.7%,8.1%,1.8%,-9.3%,3.45%
O=c1ccc2ccc3[nH]onc3c2c1,10.2%,-12.6%,-5.85%,-48.8%,-26.4%,-2.2%
O=Nc1c(O)c2ccccc2[nH]c1=O,15.6%,33.6%,34.6%,24.9%,57.5%,30.4%
O=c1oc2ccccc2cc1-c1nc2ccccc2c(=O)[nH]1,17.8%,8.1%,-20.9%,13.7%,-4.9%,-50.9%
COC(=O)C(=O)C1CCCC(C)(c2ccccc2)C1 (centres undefined),-0.1%,2.05%,-5.05%,0.2%,1.7%,-4.7%
Cc1sc2ccccc2[n+]1CCC(=O)O,-23.1%,-14%,-38.6%,-72.8%,-14.8%,-7.65%
O=S1(=O)C(=C(c2ccccc2)c2ccccc2)S(=O)(=O)c2ccccc21,39.7%,13.3%,13.9%,23.9%,-6.55%,29.1%
CCCCOC(=O)NC(=O)c1cc2cc(Cl)ccc2oc1=O,4.65%,17.9%,13.9%,10.7%,23.1%,18.8%
O=C(C#Cc1ccccc1)Nc1ccccc1CC(c1c[nH]c2ccccc12)c1c[nH]c2ccccc12,0.75%,-2.25%,1.55%,5.4%,8.85%,-7.65%
O=C1C=C(c2ccccc2)C(c2ccccc2)/C1=N/O (centres undefined),11.3%,-12.9%,2.55%,13.1%,11.9%,-9.85%
CCCCCCCCCCCCNCCC(=O)O,25%,-19%,42.1%,14.6%,50.5%,36.5%
O=[N+]([O-])c1ccc(/C=N/Nc2nnc3c4ccccc4c4ncccc4c3n2)o1,-20.8%,-14.6%,-23.6%,-29.8%,-33.8%,16.9%
CCN1CCCC(C(=O)O)(c2ccccc2)CC1 (centres undefined),1.75%,-11.1%,-6.2%,-39%,-1.15%,2%
O=C(NO)/C(CC(=O)c1cccc(O)c1)=N\O,-7.05%,10.1%,-7.35%,-8.55%,-11.1%,5.5%
Cc1ccc(-c2c(C)c(-c3ccccc3)c(-c3ccccc3)c(C)c2-c2ccccc2)cc1C,63.3%,77.3% (active),25.8%,82% (active),97.5% (active),65%
O=C(O)c1ccccc1C(=O)Nc1ccc(S(=O)(=O)Nc2nccs2)cc1,-22.6% and -6.05%,-15.9% and 9.8%,-17.1% and 19.8%,-4.7% and -20%,-2.35% and -4.15%,-18.5% and 25.6%
COc1cccc(-c2cc(=O)c3cc(N4CCOCC4)ccc3[nH]2)c1,-35.9%,-27.9%,-22.9%,-2%,-40.9%,-58.2%
O=S1(=O)CCC(c2ccccc2)C1 (centres undefined),2.3%,-10.7%,-13.8%,0.45%,-12.3%,-7.15%
CC(=O)Sc1ccc2c(c1)-c1ccccc1C2=O,28.6%,27.2%,22.4%,8.25%,39.6%,16.9%

SMILES,growth inhibition [1],growth inhibition [2],growth inhibition [3],growth inhibition [4],growth inhibition [5],growth inhibition [6]
OCC1OC(O)C(O)C(O)C1O (centres undefined),5.05% and 8.6%,1.75% and 15.1%,-0.95% and -5.85%,-19.4% and 16.8%,-4.1% and 2.1%,3.1% and 14.4%
CCNC(=O)Nc1cccc(C)n1,14.9%,14.1%,22.8%,27.6%,4.4%,19.4%
CC(=O)c1cc([N+](=O)[O-])ccc1OCC(=O)O,5.95%,4.85%,3.75%,1.85%,9.85%,9.6%
COc1ccc(C(=O)N2N=C(C)C(C)(C)C2(C)O)cc1 (centres undefined),-7.05%,-23.1%,-23.6%,2.5%,,-1.95%
Clc1ccccc1Nc1nc(Nc2ccccc2Cl)nc(Nc2ccccc2Cl)n1,21.1%,19.4%,21.6%,37.9%,,5.95%
CN(C)C(Cc1cnc[nH]1)C(=O)N1CCCC1C(N)=O (centres undefined),-22.4%,-45.8%,-9.65%,-0.8%,,5.85%
O=C(NCCCN1CCN(CCCNC(=O)Nc2ccc(N=Nc3ccccc3)cc2)CC1)Nc1ccc(N=Nc2ccccc2)cc1,-0.95%,16.3%,0.65%,-3.3%,,14.6%
N#C/C=C\c1ccc(-c2cc(C(F)(F)F)cc(C(F)(F)F)c2)o1,-49%,-22.6%,-42.5%,3.65%,,-57.5%
Cc1cccc(Cl)c1NC(=O)c1c(Cl)c(Cl)c(Cl)c(Cl)c1C(=O)O,11.4%,10.6%,-0.35%,-30.1%,,22.2%
CN(C)c1ccc(/C=C/C(=O)N[C@@H]2C(=O)N3[C@@H]2SC(C)(C)[C@@H]3C(=O)O)cc1,-10.3%,-10.8%,-11.9%,6.35%,,12.8%
Cc1ccc(S(=O)(=O)N(CC(=O)c2ccccc2)c2ccc(Br)cc2)cc1,22.9%,6.6%,26.1%,4.9%,,16.1%
Cc1c2c(c(C)c3c1C(=O)c1cc4c(cc1C3=O)OCO4)OC(C)(C)O2,14.3%,0.35%,21.4%,8.95%,,23.1%
C1=C(Nc2ccccc2)C(=Nc2ccccc2)C=C(Nc2ccccc2)C1=Nc1ccccc1,-17.2%,-4.25%,-3.1%,7.1%,,5.4%
CCCCCCCCCCCC(=O)CCCCCCCCCCCC(=O)OC,2.15%,15.4%,17.1%,14.2%,,-2.35%
COc1ccc(C2S/C(=C\c3ccc(OC)cc3OC)C(=O)N2NC(=O)Cc2ccccc2)cc1 (centres undefined),-4.3%,-50.6%,2.4%,-59.6%,,5.05%
CCOC(=O)C(C)NC(=O)NC12CC3CC(CC(F)(C3)C1)C2 (centres undefined),31.3%,10.6%,3.1%,6.35%,,-0.2%
CNC(=O)NCCCCC(NC(=O)OCc1ccccc1)C(=O)OCc1ccccc1 (centres undefined),3.15%,-14%,-37.2%,-3.5%,,-24.1%
O=C(O)NC(=O)c1cc([N+](=O)[O-])ccc1COC1CCCCO1 (centres undefined),5.95%,-0.85%,2.55%,-11.7%,,0.75%
CCC12C=CCN3CC[C@@]4(c5cc([C@@]6(C(=O)OC)C[C@@H]7CN(CCc8c6[nH]c6ccccc86)C[C@](O)(CC)C7)c(OC)cc5N(C)[C@H]4[C@@](O)(C(=O)NCCCCCCCCCCCC(=O)O)[C@@H]1O)C32 (some centres undefined),19%,19.8%,21.6%,5%,,-17.6%
Nc1c(I)cc(I)c(C(=O)O)c1I,-44%,-31.9%,-17%,-14.8%,,-39.1%
CC(=O)NC1=NC(=O)/C(=C/c2ccccc2Cl)N1C,-45.7%,-53.8%,-10.9%,8%,,28.6%
